Measurements from ChEMBL document CHEMBL1157539, “Thousands of chemical starting points for antimalarial lead identification” (Nature, 2010).
“And” between values parts separate entries of the source, which are not always exact repeats. Equal values may be shown once.

Tests used:
Assay type in all cases: functional
Plasmodium falciparum [1] = test: GSK_TCMDC: Inhibition of Plasmodium falciparum 3D7 in whole red blood cells, using parasite LDH activity as an index of growth. Test compounds present at 2uM
Plasmodium falciparum [2] = test: GSK_TCMDC: Inhibition of Plasmodium falciparum Dd2 in whole red blood cells, using parasite LDH activity as an index of growth. Test compounds present at 2uM
HepG2 = test: GSK_TCMDC: Percent inhibition of human HepG2 cell line. Test compounds present at 10uM.

Structure (SMILES)	Inhibition (Plasmodium falciparum [1])	Inhibition (Plasmodium falciparum [2])	Inhibition (HepG2)
O=C(/C=C/c1ccc(Cl)c(Cl)c1)NCCCCCN1CCCC(C(=O)Nc2cccc(Cl)c2)C1 (stereo not drawn)	99%	2%	41%
Cl.N#Cc1ccc2c(c1)CN(CC[C@H]1CC[C@H](NC(=O)/C=C/c3c[nH]c4ccccc34)CC1)CC2	92% and 97%	24% and 27%	20% and 10%
CC(C)(C)Cn1cc(-c2ccc(C(=O)NCCc3ccc(S(C)(=O)=O)cc3)cc2)c(N)n1.CC(C)(C)Cn1ncc(-c2ccc(C(=O)NCCc3ccc(S(C)(=O)=O)cc3)cc2)c1N.O=C(O)C(F)(F)F	86%	10%	7%
O=C(Nc1ccccc1)N(Cc1cccc(-c2cccc(CNCc3ccc4c(c3)OCO4)c2)c1)C1CCN(Cc2ccccc2)CC1.O=C(O)C(F)(F)F	100%	84%	96%
CCCc1cc(Cc2cnc(N)nc2N)cc(CC)c1OC.Cl	97%	1%	4%
CN(c1ccc(NC(=O)Nc2cc(C(F)(F)F)ccc2F)cc1)c1ccnc(NCCN2CCCC2)n1.O=C(O)C(F)(F)F	93%	1%	94%
CCOC(=O)CNC(=O)N(CCN(Cc1ccccc1)C(=O)NCC(=O)OCC)Cc1ccccc1	98%	0%	9%
CN(C)CCCNc1ncnc2c1[nH]c1ccc(F)cc12	100%	0%	14%
CN(Cc1ccc(-c2ccc(C(F)(F)F)cc2)cc1)C(=O)Cn1c(CCc2cccc(F)c2F)cc(=O)c2ccc(OCCCN3CCCCC3)cc21.O=C(O)C(O)C(O)C(=O)O	100%	90%	79%
O=C(/C=C/c1ccc(Cl)c(Cl)c1)N1CCC(C(O)CN2CCC(c3c[nH]c4ccccc34)CC2)CC1.O=C(O)C(F)(F)F (stereo not drawn)	99%	46%	14%
CCc1c(CCNCCCCCCNCCc2ccc(OC)c(OC)c2C)ccc(OC)c1OC.Cl	98%	1%	16%
CC1CN(c2cnn(Cc3cccc(NC(=O)Nc4ccc(F)cc4[N+](=O)[O-])c3)c(=O)c2Cl)CC(C)N1.O=C(O)C(F)(F)F (stereo not drawn)	91%	13%	7%
Cl.NC(=O)c1cccc(Nc2nccc(Nc3ccc(Oc4c(Cl)cccc4Cl)c(Cl)c3)n2)c1	93%	17%	2%
O=C(Nc1cccnc1)c1cn(-c2ccccc2)nc1-c1cccs1	99%	61%	3%
CC(C)CNCc1ccc(-c2cccc(CNC3CCN(Cc4ccccc4)CC3)c2)cc1.O=C(O)C(F)(F)F	100%	100%	34%
Cc1[nH]c(C)c(-c2ccc(/C=C/c3ccccn3)cc2)c(=O)c1Cl	97%	96%	0%

Structure (SMILES)	Inhibition (Plasmodium falciparum [1])	Inhibition (Plasmodium falciparum [2])	Inhibition (HepG2)
O=S(=O)(c1ccccc1C(F)(F)F)C1CC2CCC(C1)N2S(=O)(=O)c1ccc(Cl)c(C(F)(F)F)c1 (stereo not drawn)	97%	99%	4%
CCC(C)NS(=O)(=O)c1ccc2nc(Nc3ccc(C)c(Cl)c3)n([C@H](C)C(C)(C)C)c2c1 (stereo partly drawn)	98%	100%	8%
CCCCCc1cc(OC(C)=O)c2c(c1)OC(C)(C)C=C2C1=CCN(Cc2ccccc2)CC1.O=C(O)/C=C/C(=O)O	97%	88%	14%
COc1ccc([N+](=O)[O-])cc1N(Cc1ccccc1-c1ccccc1)S(=O)(=O)c1ccc(C(F)(F)F)cc1	96%	66%	3%
O=CO.Oc1ccccc1CNCc1ccc(-c2cnc(N3CCCC(c4ccccc4)C3)nc2)cc1 (stereo not drawn)	99%	84%	6%
O=C(O)C(=O)O.Oc1c(CN2CCC(Cc3ccccc3)CC2)cc(Cl)c2cccnc12	96%	94%	49%
Br.COc1ccc(OCCCON2C(=N)N=C(N)NC2(C)C)cc1	97%	94%	55%
CCNc1cc(C(=O)N[C@@H](Cc2ccccc2)[C@H](O)CNC2CCC(C)(C)CC2)cc(N2CCCCS2(=O)=O)c1.Cl	98%	71%	1%
COc1ccc(CNC2Cc3ccccc3C2)cc1-c1ccc(S(=O)(=O)NCc2ccccc2)s1.O=C(O)C(F)(F)F	97%	25%	22%
O=C(/C=C/c1ccc(Cl)c(Cl)c1)NCCCCCN1CCC(NC(=O)Nc2cccc(Cl)c2)CC1	100%	13%	52%
Cc1cccc(C=NN=c2cc(C)[nH]c3ccc(F)cc23)n1	95%	45%	1%
CCOc1ccccc1C1C(C(=O)C(C)(C)C)N2c3ccc(Br)cc3C=CC2C12C(=O)c1ccccc1C2=O (stereo not drawn)	95%	94%	17%
CCNc1cc(C(=O)N[C@@H](Cc2ccccc2)[C@H](O)CNCc2cc(C#N)ccc2OC)cc(N2CCCC2=O)c1.O=C(O)C(F)(F)F	85%	51%	0%
O=C(NC1CCN(CCCOc2ccnc3cc(Cl)ccc23)C1)c1ccc(Br)cc1 (stereo not drawn)	86%	87%	21%
O=C(O)C(F)(F)F.O=[N+]([O-])c1cccc(CNCC2CCN(Cc3ccc(Cl)c(Cl)c3)CC2)c1	100%	41%	9%
